Hit rate of the full screen: of about 1,000 compounds, about 270 (27%) were called active. Only a sample is shown. A number with no mark means an inactive call. Rule as the data show it: active = inhibition above about 14%; inactive = the rest.

These results are taken from PubChem BioAssay AID720531 (The Scripps Research Institute Molecular Screening Center, 2013).

The target in this test is Methyl-CpG-binding domain protein 2 (Homo sapiens) (UniProt Q9UBB5). Description: inhibitors of MBD2 binding to methylated DNA, confirmation, biochemical, TR-FRET, DNA-binding domain, human (AID 720531). The conditions noted are these: TR-FRET MBD2-DBD binding to methylated oligonucleotide; at 4.4 µM; active compounds read high. For orientation: Time-resolved FRET reads energy transfer from a long-lived donor to a nearby acceptor.
Sequence of Methyl-CpG-binding domain protein 2 (Homo sapiens) (Q9UBB5 whole entry, looked up, the tested form may be a part): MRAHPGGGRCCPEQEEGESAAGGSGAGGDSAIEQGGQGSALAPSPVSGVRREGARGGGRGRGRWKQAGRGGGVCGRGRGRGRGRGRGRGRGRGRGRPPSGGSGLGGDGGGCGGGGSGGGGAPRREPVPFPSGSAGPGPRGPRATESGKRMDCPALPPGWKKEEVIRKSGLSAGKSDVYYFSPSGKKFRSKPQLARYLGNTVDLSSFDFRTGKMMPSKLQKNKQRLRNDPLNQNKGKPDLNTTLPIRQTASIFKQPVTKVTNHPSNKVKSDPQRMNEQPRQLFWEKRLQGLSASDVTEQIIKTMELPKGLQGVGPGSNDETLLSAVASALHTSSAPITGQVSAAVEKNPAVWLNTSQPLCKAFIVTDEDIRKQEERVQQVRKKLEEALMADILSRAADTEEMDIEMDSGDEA
The term inhibition denotes the share of the control response that was lost under treatment. On to `COc1ccc(N2C(=O)/C(=C/c3ccco3)C(=O)NC2=S)cc1`, for which the inhibition was 88.4% (active).

On to `Cc1cc(/C=C2/C(=O)NC(=O)N(Cc3ccco3)C2=O)c(C)n1-c1ccc(C(=O)O)cc1`, for which the inhibition is 3.26%. On to `O=C1NC(=O)N(Cc2ccco2)C(=O)/C1=C\c1ccc(-c2ccc(F)cc2)o1`, for which the inhibition was 4.49%.
